FBPA Giardia inh: Giardia lamblia aldolase inhibition | A8B2U2 | purified Giardia FBPA | Potency, µM (top dose mostly 59.6 µM), inactives show at the top dose activity, negative = inhibition, usual class: inhibitors | hit rate 0.71% among 290,000 | AID 2451; note: potency is the fitted concentration of half-maximal effect; % is set by controls: 0 for no effect and ±100 for the full control effect; nearly all actives have a fitted effect of over 55% in size
Target sequence (A8B2U2 whole entry, looked up): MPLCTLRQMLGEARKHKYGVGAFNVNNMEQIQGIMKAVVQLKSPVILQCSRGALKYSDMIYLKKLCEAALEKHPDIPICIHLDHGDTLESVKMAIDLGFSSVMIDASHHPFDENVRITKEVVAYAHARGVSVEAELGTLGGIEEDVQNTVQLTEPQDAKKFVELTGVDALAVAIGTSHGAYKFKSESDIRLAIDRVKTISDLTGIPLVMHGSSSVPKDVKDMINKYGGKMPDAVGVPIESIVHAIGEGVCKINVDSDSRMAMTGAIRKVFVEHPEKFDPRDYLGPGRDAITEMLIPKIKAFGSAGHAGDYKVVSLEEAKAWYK
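40 nM FBPA preincubated 10 min at RT with compound (up to 57.5 uM final), then substrate plus GAPDH/TPI/NAD/arsenate coupling and diaphorase/resazurin added. Fluorescence read after 20 min at RT, 525/598 nm.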
Pf growth 96h: inhibits malaria parasite growth, 96 h; AID 504834; Potency, µM (doses to about 28.7 µM), for inactives: at the highest dose activity change, negative = inhibition, hits mostly inhibitors; P. falciparum luciferase reporter growth, 96 h; hit rate 6.9% among 320,000; note: potency is the fitted concentration of half-maximal effect; % is set by controls: 0 for no effect and ±100 for the full control effect
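Readout is luminescence from an integrated firefly luciferase in P. falciparum. Red cells, 2% hematocrit and 0.05% parasitemia final, were cultured with compound through two parasite generations (96 hours) at 37 C, 5% CO2.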
NS1 function inh: influenza NS1 inhibition | Potency, µM (doses to about 46.1 µM), without a hit: top-dose activity, positive = more growth | hit rate 0.4% among 270,000 | AID 2326; calls by dose curve; note: potency is the fitted concentration of half-maximal effect; actives are rising curves; nearly all actives have a fitted effect of over 50% in size
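Growth recovery, yeast-based: influenza A NS1 expressed in S. cerevisiae causes slow growth, and suppressors are detected by OD600. The parent strain without NS1 is used as positive control.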
Shiga toxin inh: Shiga toxin inhibition. Vero cells, Shiga toxin protein synthesis inhibition reporter. inhibition, % at 38.7 µM. hit rate 9.2% among 290,000; in the data active = inhibition mostly above about 28%, no sharp cut-off; inactive = mostly below about 43%; note: 0% is about no effect
Pf growth 48h: P. falciparum growth inhibition at 48 hours (one generation) | hit rate 5.9% among 310,000 | Potency, µM (series often up to 28.7 µM), for inactives: at the highest dose activity change, negative = inhibition, most hits filed as inhibitors | P. falciparum luciferase growth in erythrocytes, 48 h; note: potency is the fitted concentration of half-maximal effect; % is set by controls: 0 for no effect and ±100 for the full control effect
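Luciferase-expressing parasites in RBCs, 2% Hct / 0.1% parasitemia final; RPMI 1640 + 0.5% Albumax; 37 C, 5% CO2, one generation; luminescence read-out, lower signal = inhibition.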
Cycloheximide cs: counter-screen for Shiga toxin inhibitors: cycloheximide protein synthesis inhibition | max response, % | hit rate 12% among 300,000 | cell reporter, cycloheximide protein synthesis inhibition counterscreen; in the data active = max response mostly above about 13%, no sharp cut-off; inactive = mostly below about 14%; note: read at 38.3 µM for the half of the compounds with a filed dose; 0% is about no effect
* marks the source's active call; other numbers are inactive results; i = inactive; ? = inconclusive; nt = no result given; [ ] = dose if it differs, or a comment. The list is not random: actives were taken first. Their share in the collection is about 21%. Unless noted, calls come from the whole dose curve; as a rule, active = well fitted curve in the direction sought with a large enough effect; inconclusive = small, poorly fitted or top-dose-only effect, or another doubt; inactive = no such curve, though single readings can be large; an effect the other way counts as inactive or inconclusive.

SMILES | FBPA Giardia inh | Pf growth 96h | NS1 function inh | Shiga toxin inh | Pf growth 48h | Cycloheximide cs
O=C(c1cc(-c2ccccc2O)on1)N1CCc2ccccc2C1 | -6% | 28% | -60% | 51 | nt | 25*
CC(C)C[C@@H](CSc1ccc(Br)cc1)N1CCN(CC(C)C)CCC1=O | 2% | ? | -7% | 75* | ? | 18*
COc1ccc(NC(=O)c2cc(S(=O)(=O)N(C)C)ccc2N2CCCC2)cc1Cl | 14% | -15% | 25% | 26 | 0% | -2
CCCCC(=O)NCc1ccc2c(c1)cc(C)n2C | -11% | 170% | ? | 52* | 16% | 14
O=C(NCCC1CCCCN1S(=O)(=O)c1ccccc1)C(=O)NCc1ccccc1F (stereo unspecified) | nt | ? | nt | nt | -19% | nt
C=CCN(C(=O)Nc1ccc(OC)cc1)c1nnc(-c2ccncc2)s1 | -29% | ? | -32% | 34 | 32% | 10
O=C(/C=C/c1ccccc1)c1cc(Br)ccc(=O)c1O | -18% | ? | -181% | 23 | nt | -2
COC(=O)C(Cc1ccccc1)NC(=O)CNC(=O)c1ccc(Br)cc1 (stereo unspecified) | nt | 18% | -3% | -16 | 5% | 12
COc1ccc(-n2c(CCc3ccccc3)nnc2SCC(=O)NCc2ccccc2)cc1 | 0% | 10µM* | 0% | -17 | nt | -4
Cc1nnc(NC(=O)CSc2nc3ccccc3[nH]2)s1 | 1% | 43%[1.15 µM] | nt | 9 | 31% | 16*
COc1ccc(OC)c(NS(=O)(=O)c2ccc3c(c2)C(C)(C)C(=O)N3C)c1 | -12% | -2% | 17% | -11 | ? | 3
COCC(C)NC(=O)C1CC(c2cccc(Br)c2)=NO1 (stereo unspecified) | 7% | 35% | -7% | -2 | 8% | -5
COc1ccc(/C=C2\N=C(SC)NC2=O)cc1 | ? | 19% | -18% | 120* | 13% | 25
C=C[C@@]1(C)CC(=O)[C@@]2(O)[C@@]3(C)[C@@H](O)CCC(C)(C)[C@@H]3[C@H](O)[C@H](OC(C)=O)[C@@]2(C)O1 | 8% | nt | nt | nt | nt | nt
Cc1ccc(S(=O)(=O)N2CCC(C(=O)Nc3ccc(S(=O)(=O)N4CCCC4)cc3)CC2)cc1 | nt | 4.7µM* | nt | nt | 13µM* | nt
Cc1ccc2nc(-c3ccc(NC(=O)c4ccc(N)cc4)c(S(=O)(=O)O)c3)sc2c1 | nt | nt | -5% | nt | nt | nt
COc1ccc(C(=O)COC(=O)CCC(=O)Nc2ccc(C(C)=O)cc2)cc1 | nt | -13% | -4% | 47* | 27% | 40*
O=C(c1ccc(Cl)cc1)N(Cc1ccccc1F)N1C(=O)CCCC1=O | -2% | ? | -5% | 1 | -1% | -2
COCCn1c(=O)c(-c2cccc(C#N)c2)nc2cnc(N3CCOCC3)nc21 | -5% | nt | nt | nt | nt | nt
CC(=O)NC(C(=O)O)C(C)(C)SN=O (stereo unspecified) | 2% | nt | nt | nt | nt | nt
CC(=O)c1ccc(NC(=S)NCCc2ccc(S(N)(=O)=O)cc2)cc1 | 0% | -8% | nt | 99* | 30% | 32*
CC(C)[C@H](NC(=O)C1CCN(C(=O)[C@@H]2CCCN2)CC1)C(=O)NCc1ccc(F)cc1 | ? | 1% | 5% | -8 | 30% | -1
O=S(=O)(NCc1nnc2ccccn12)c1ccc(F)cc1 | nt | -4% | nt | nt | 0% | nt
C=CCSCC=C | 0% | nt | nt | nt | nt | nt
CC(C)Cn1c(=O)c(-[n+]2ccccc2)c([O-])c2ccccc21 | -10% | 13µM* | nt | -8 | -4% | 9
SMILES | FBPA Giardia inh | Pf growth 96h | NS1 function inh | Shiga toxin inh | Pf growth 48h | Cycloheximide cs
Cc1ccc(NS(=O)(=O)c2ccc(-c3coc(C)n3)cc2)c(Br)c1 | -2% | ? | ? | -11 | 22% | -2
COC(=O)c1ccc(COC(=O)c2ccc(N(C)C)cc2)cc1 | -2% | nt | 10%[9.22 µM] | 65* | 43% | 41*
Cc1[nH]c2ccccc2c1-c1nc2ccccc2[nH]c1=O | 5% | 19% | 8% | 64* | 19% | 9
CCn1c(=N)n(CC(O)c2ccccc2)c2ccccc21 (stereo unspecified) | ? | -9% | 19% | -16 | ? | 1
COc1ccc(-c2n[nH]c(=S)n2-c2ccc3c(c2)OCCO3)cc1 | 4% | -19% | 13% | 16 | -1% | 11
Cn1c(=O)c(C(=O)CN2CCc3ccccc32)c(N)n(Cc2ccccc2)c1=O | -10% | 8.3µM* | 23% | -10 | 12µM* | -1
O=C(NCc1ccco1)c1ccc(-c2ccccc2Cl)o1 | -4% | -29% | nt | 49 | 11% | 43*
COc1ccc(C(=O)N2CCN(C3CCCCC3)CC2)cc1OC | ? | 0% | 0% | 22 | -20% | 12
COc1cc(/C=N/NC(=O)c2cccnc2)ccc1OCC(=O)Nc1ccc(C)cc1 | 6% | 71% | -3% | 21 | 23% | 21*
C=CCOC(=O)C1=C[C@@H](c2ccc(C(F)(F)F)cc2)[C@H](CCCO)[C@@H](OCC)O1 | -8% | 2.1µM* | 7% | -1 | 1.2µM* | 0
O=C(c1noc2c1CCc1ccccc1-2)N1CCCc2ccccc21 | 8% | nt | -109% | 19 | 3.3µM* | 21*
CC(C)(CO)NC(=O)Nc1ccc(Cl)c(Cl)c1 | 2% | 42% | 4% | -13 | 11% | 4
CCCCCCCNC(=O)C1(CC2CC(c3ccc(Cl)cc3)=NO2)CCNCC1 (stereo unspecified) | 5% | 6.6µM* | 15% | -2 | -77% | 0
C#CCOCCOCCOCCNc1nc(N2CCN(C(=O)CCCCCCCCCCNC(=O)[C@H](CCCCN)n3cc(C[C@@H](C)CC)nn3)CC2)nc(N2CCN(C(=O)CCCCCCCCCCNC(=O)[C@H](CCCN=C(N)N)n3cc(C[C@@H](C)CC)nn3)CC2)n1 | nt | 3.3µM* | nt | nt | 3.3µM* | nt
CCCCCN(C(=O)CCC(=O)OCc1cccc(C(F)(F)F)c1)c1c(N)n(CCCC)c(=O)[nH]c1=O | nt | ? | ? | -3 | -13% | -2
CC(=O)c1nnn(-c2ccccc2C#N)c1C | 5% | 47% | 0% | -4 | 68% | -1
COc1ccc(C(=O)Sc2ccc(Cl)cc2)cc1OC | 1% | 187% | 1% | 12 | -29% | 8
COc1ccc(NC(=O)O/N=C2/CCCc3ccc(OC)cc32)cc1 | -18% | 7% | -7% | 57 | -7% | 11
Cc1cccc(N)c1-c1c(C)cccc1N | 2% | -2%[5.75 µM] | 1% | 17 | -12% | -2
COc1ccccc1C(=O)NCCC(=O)Nc1ccc(S(=O)(=O)N2C(C)CCCC2C)cc1 (stereo unspecified) | nt | ? | nt | nt | 15µM* | nt
COc1ccc(S(=O)(=O)NC2CC2)cc1Cl | 1% | 2.3µM* | 10% | nt | -23% | -2

Screens: PubChem, National Center for Advancing Translational Sciences (NCATS)
